Data published in PubChem BioAssay (Tox21).
Inconclusive results are not listed. Where a call stands in place of a potency, no number is given. Activity calls are given as the source filed them. Calls come from the whole dose curve; as a rule, active = well fitted cell-killing curve with a large enough effect in the repeat runs; inconclusive = weak or mixed curves, or effect the other way; inactive = flat fitted curve, though single readings scatter.

assay: qHTS assay to identify small molecule antagonists of the androgen receptor (AR) signaling pathway using the MDA cell line - cell viability counter screen (AID 743041; note: nearly all actives have a fitted effect of over 45% in size); conditions: MDA-kb2 viability, CellTiter-Fluor, 16 h, cells co-treated with R1881 androgen agonist; series mostly up to 70.3 µM
From the text: National Center for Advancing Translational Sciences [NCATS]
NIH Chemical Genomics Center [NCGC]
U.S. Environmental Protection Agency [EPA]
National Institutes of Environmental Health Sciences [NIEHS]
National Toxicology Program [NTP]
U.S. Food and Drug Administration [FDA]
Androgen receptor (AR), a nuclear hormone receptor, plays a critical role in AR-dependent prostate cancer and other androgen related diseases. Endocrine disrupting chemicals (EDCs) and their interactions with steroid hormone receptors like AR may cause disruption of normal endocrine function as well as interfere with metabolic homeostasis, reproduction, developmental and behavioral functions. To identify the compounds that inhibit AR signaling, MDA-kb2 AR-luc cell line (from ATCC, deposited by Wilson et al.) was used to screen the Tox21 10K compound library. MDA-kb2 AR-luc cell line is human breast carcinoma cell line that was stably transfected with a luciferase reporter gene under control of the MMTV promoter containing response elements for both androgen receptor (AR) and glucocorticoid receptor (GR). The cytotoxicity of the Tox21 compound library against the MDA-kb2 AR-luc cell line was tested in parallel by measuring the cell viability using CellTiter-Fluor assay (Promega, Madison, WI) in the same wells.
Tox21 Assay Protocol Summary:
MDA-kb2 AR-luc cells were dispensed at 3,000 cells/4 uL/well of culture medium into white wall/solid-bottom 1536-well plates using a Multidrop Combi (ThermoFisher Scientific, Waltham, MA) dispenser. After the assay plates were incubated at a 37C and 0% CO2 for 5 hr, 23 nL of compounds dissolved in DMSO, positive controls or DMSO only was transferred to the assay plate by a Pintool station (Kalypsys, San Diego, CA), followed by addition of 1 uL of agonist (R1881) in culture medium using a Bioraptr Flying Reagent Dispenser (FRD) workstation (Beckman Coulter, Indianapolis, IN, USA). The plates were incubated at a 37C and 0% CO2 for 16 h. After 15.5 h incubation, 1uL of CellTiter-Fluor reagent (Promega) was added using a Bioraptr FRD to each plate for measuring cytotoxicity. The fluorescence intensity was quantified on a ViewLux plate reader (PerkinElmer, Shelton, CT) following 30 min incubation at 37C and 0% CO2.
Potency is the fitted concentration of half-maximal effect.

Compound	Potency
Cc1nc2ccccn2c(=O)c1CCN1CCC(C(=O)c2ccc(F)cc2)CC1	inactive
CCOC(=O)c1ccccc1C	inactive
Cc1ccnc2ccccc12	inactive
O=C(O)c1ccc(CO)o1	inactive
CC1=CC(O)CC(C)(C)C1 (stereo not given)	inactive
Cc1cc(OI)c(C(C)C)cc1-c1cc(C(C)C)c(OI)cc1C	inactive
CCCCC(=O)O[C@]1(C(=O)CO)[C@@H](C)C[C@H]2[C@@H]3CCC4=CC(=O)C=C[C@]4(C)[C@@]3(F)[C@@H](O)C[C@@]21C	inactive
Cc1cnc(C)c(C)n1	inactive
Fc1c(F)c(F)c(Br)c(F)c1F	inactive
CCCCCCCCCCOS(=O)(=O)O	inactive
CCOC(=O)/C=C/C(=O)O	inactive
C[C@]12CCC(=O)C=C1C=C[C@@H]1[C@@H]2CC[C@@]2(C)[C@H]1CC[C@@]21CCC(=O)O1	inactive
O=C(CCCN1CCN(c2ccc(F)cc2)CC1)NC1c2ccccc2CSc2ccccc21 (stereo not given)	inactive
CC1(C)C2=CCCC(C)(C)[C@]23CC[C@H]1C3	inactive
CC(=O)Nc1ccccc1C	inactive
CC(CCc1ccc2c(c1)OCO2)NN (stereo not given)	inactive
C[N+]1(C)CCC(=C(c2ccccc2)c2ccccc2)CC1	inactive
O=C(O)Cc1ccc(-c2ccccc2)cc1	inactive
CCNC(=O)N1CCN(CCCC(c2ccc(F)cc2)c2ccc(F)cc2)CC1	26.6 µM (active)
O=C(O)C(Cc1cc(I)c(O)c(I)c1)c1ccccc1 (stereo not given)	inactive

Compound	Potency
CO[C@H]1O[C@H](CO)[C@@H](O)[C@H](O)[C@H]1O	inactive
CCN(CC)CCNC(=O)c1ccc(NC(C)=O)cc1	inactive
c1ccc(COCc2ccccc2)cc1	inactive
CCc1c2c(nc3ccc(OC(=O)N4CCC(N5CCCCC5)CC4)cc13)-c1cc3c(c(=O)n1C2)COC(=O)[C@]3(O)CC	inactive
CC(=O)Oc1ccc(C(=C2CCCCC2)c2ccc(OC(C)=O)cc2)cc1	inactive
Nc1nccs1	inactive
O=C(CCCCCCCCC#CI)Oc1ccccc1	inactive
CN1CCN(c2c(F)cc3c(=O)c(C(=O)O)cn4c3c2OCN4C)CC1	inactive
Cc1oncc1C(=O)Nc1ccc(C(F)(F)F)cc1	inactive
CC1(C)O[C@@H]2C[C@H]3[C@@H]4CCC5=CC(=O)C=C[C@]5(C)[C@H]4[C@@H](O)C[C@]3(C)[C@]2(C(=O)CO)O1	inactive
CC(CCO)CCc1ccccc1 (stereo not given)	inactive
CCOC(=O)CC(=O)C(=O)OCC	inactive
N#C/C(=C1/SC[C@@H](c2ccc(Cl)cc2Cl)S1)n1ccnc1	inactive
CCCOCCOCCO	inactive
CCC(C)=O	inactive
Cc1cc(O)c2c(O)c3c(O)cccc3cc2c1	inactive
Cc1c(C(=O)NN2CCCCC2)nn(-c2ccc(Cl)cc2Cl)c1-c1ccc(Cl)cc1	inactive
c1cnc2c(n1)CCCC2	inactive
Cc1ccc(/C=N/n2c(-c3ccccc3)csc2=S)cc1	inactive
COC(=O)CC(=O)C(C)(C)C	inactive
